CHX counter = affects cycloheximide protein synthesis inhibition readout, counter-screen; cell reporter, cycloheximide protein synthesis inhibition counterscreen; max response, %; 300,000 compounds, 12% hits; AID 2314; in the data active = max response mostly above about 13%, no sharp cut-off; inactive = mostly below about 14%; also: read at 38.3 µM for the half of the compounds with a filed dose; 0% is about no effect
Sm TGR block = blocks Schistosoma mansoni thioredoxin glutathione reductase | purified TGR, DTNB reduction, TNB absorbance 405 nm | Potency, µM (highest dose often 114 µM), inactives show top-dose activity change, negative = inhibition, most hits filed as inhibitors | Q962Y6 | 360,000 compounds, 3% hits | AID 485364; active = well fitted inhibition curve with a large enough effect; inconclusive = small, poorly fitted or top-dose-only effect; inactive = no such curve, though single readings can be large or run the other way; also: potency is read from the fitted curve at half-maximal effect; % is scaled to controls: 0 for no effect and ±100 for the full control effect; nearly all actives have a fitted effect of over 60% in size
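TGR 20 nM + NADPH 100 uM (dispensed conc.), cpd preinc 15 min RT; start with NADPH (500 uM addition) then DTNB (15 mM addition). Kinetic TNB absorbance, 405 nm filter. Four-parameter Hill fit across titration.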
FMDV antiviral = foot and mouth disease virus antiviral activity; 410,000 compounds, 1.2% hits; Potency, µM (highest dose often 57.9 µM), inactives show top-dose activity change, negative = inhibition, usual class: inhibitors; FMDV antiviral cell-based qHTS; AID 1159524; calls by dose curve; tested in HEK293T cells; also: read-out not given here; potency is read from the fitted curve at half-maximal effect; % is scaled to controls: 0 for no effect and ±100 for the full control effect; nearly all actives have a fitted effect of over 45% in size
Shiga toxin inh = blocks Shiga toxin action in Vero cells | Vero cells, Shiga toxin protein synthesis inhibition reporter | inhibition, % at 38.7 µM | 290,000 compounds, 9.2% hits; in the data active = inhibition mostly above about 28%, no sharp cut-off; inactive = mostly below about 43%; also: 0% is about no effect
Active calls of the source: *; ? = inconclusive; nt = no result given; + = active, no number; [ ] = another dose, or the depositor's remark. Rows were chosen to be rich in hits. Some 12% of all compounds tested hit in one or more screens of this group.

SMILES	CHX counter	Sm TGR block	FMDV antiviral	Shiga toxin inh
CCOC(=O)c1ccc2c(c1)C1C=CCC1C(C(=O)OCC)N2 (centres undefined)	0.8	31.6µM*	5.5%	nt
COC(=O)c1ccc(/C=N\N2CCN(c3ccccc3)CC2)cc1	21.0*	1.2%	38.2%	117.6*
O=c1[nH]c(Cc2ccc(F)cc2)nc2scc(-c3ccc(F)cc3)c12	17.5*	-0.2%	0.6%	27.9
O=C(Cc1ccccc1)Nc1ccc2oc(-c3ccncc3)nc2c1	15.3	-0.7%	-6.3%	33.3
Cc1cc(NC(=O)CCl)nn1C	6.1	28.2µM*	35.5µM*	24.3
Cc1ccc(Cl)cc1N1CCN(C(=O)c2cc(S(=O)(=O)N3CCCCCC3)cn2C)CC1	nt	2.3%	?	nt
O=C(NCCc1nnc2n1CCN(Cc1ccc3c(c1)CCO3)CC2)c1ccco1	nt	nt	1.4%	nt
CC(=O)N1CCC(=NNc2ccc(S(=O)(=O)N3CCOCC3)cc2[N+](=O)[O-])CC1	-2.0	?	-4.2%	-4.5
COc1cccc(NC(=O)c2ccn(C)n2)c1	40.7*	-4.2%	56.9%	71.6*
CSc1nsc(SC)c1C(=O)Nc1ccc(C(C)(C)C)cc1	9.8	-8.9%	13.0%	53.2*
Nc1nc(CN2CCN(c3ccccc3)CC2)nc(Nc2ccc(Cl)cc2)n1	7.8	3.4%	31.6µM*	-18.8
CCOC(=O)c1cc(C)n(CC2CCC(C(=O)Nc3cccc(C)c3)CC2)c1C (centres undefined)	nt	-0.2%	-14.5%	nt
Cc1ccccc1NC(=O)CSc1nnc(-c2ccco2)c(-c2ccco2)n1	0.9	3.55µM*	-17.6%	22.3
CCOc1ccccc1-n1nnc(-c2nsc(NC(=O)c3ccc(C)cc3)n2)c1C	nt	10.5%	?	nt
Clc1cccc(N/N=C/c2ccncc2)c1	30.5*	-1.8%	24.1%	19.9
CCCC(=O)Nc1cccc(-c2nc3cc(C)c(C)cc3o2)c1	39.2*	1.1%	2.9%	83.6*
Nc1c(N(Cc2ccco2)C(=O)c2ccc(Cl)cc2)c(=O)[nH]c(=O)n1Cc1ccccc1	nt	-28.5%	-3.1%	nt
COC(=O)C1=C(O)/C(=C\c2ccc(O)c(OC)c2)N=C1C	-1.7	50.1µM*	14.2%	23.2
Cc1ccc(C)c(N2CCN(C(c3ccc(F)cc3)c3nnc(-c4ccccc4)o3)CC2)c1 (centres undefined)	nt	0.1%	-16.6%	nt
O=C(O)c1ccc(C(=O)Nc2cccc3cccnc23)cc1	9.6	nt	nt	29.5
CC(C)(C)c1ccc(-c2noc(CCC(N)=O)n2)cc1	34.5*	-16.7%	-25.5%	71.5*
CC(C)(C)OC(=O)N1CCC(c2c(C(=O)NCCCN3CCc4ccccc4C3)cnn2-c2ccccc2)CC1	nt	0.1%	-4.6%	nt
N#CCc1ccc(C(=O)c2ccccc2F)s1	17.4*	1.0%	-2.0%	63.9
COc1cccc(Nc2nc(CC(C)=O)ns2)c1	18.7*	-27.6%	32.7%	59.9*
O=C(Nc1ccc(Cl)cc1C(=O)c1ccccc1)c1ccccc1Br	nt	19.6%	7.3%	nt
SMILES	CHX counter	Sm TGR block	FMDV antiviral	Shiga toxin inh
CCc1c(C)[nH]n(-c2nc(-c3cccc([N+](=O)[O-])c3)cs2)c1=O	21.8*	-5.6%	?	22.7*
CC(C)NC(=O)[C@@H]1C[C@@H](Sc2ccccn2)CN1C1CCN(C)CC1	nt	nt	-6.1%	nt
O=C(NCC(c1ccco1)S(=O)(=O)c1cccs1)c1ccc(C(F)(F)F)cc1 (centres undefined)	nt	4.47µM*	4.5%	nt
CCOc1ccc(-c2cc(C(=O)N3CCN(S(=O)(=O)c4cc(Cl)ccc4OC)CC3)[nH]n2)cc1	nt	4.5%	0.0%	nt
Cc1ccc(NC(=S)NNC(C)(C)C)cc1	34.1*	?	33.8%	40.8*
Cc1ccc2[nH]c(CSc3nnc(NC(=O)COc4ccccc4Cl)s3)cc(=O)c2c1	nt	-0.4%	-6.8%	nt
CN(c1ccc(O)cc1)c1nc(-c2ccccc2)cs1	62.5*	-3.4%	31.4%	+
Cc1nc(-c2ccc(Cl)cc2)sc1CCNC(=O)C(=O)Nc1ccc2c(c1)OCCO2	nt	5.9%	-14.2%	nt
Cc1cccc(NC(=O)COc2ccc(Br)cc2/C=N/O)c1	75.4*	-1.8%	0.0%	120.8*
Cc1ccc(Cc2cnc(N3C(=N)SC(c4ccccc4)C3=O)s2)cc1 (centres undefined)	1.4	-7.5%	0.0%	22.3
Cc1ccc2[nH]c(=O)c(CN(C(=O)c3cccc(Cl)c3)C(C)(C)C)cc2c1	nt	2.6%	0.0%	nt
COc1ccccc1CCn1c(=O)c(-c2ccccc2)nc2cncnc21	nt	nt	-28.9%	nt
CCOc1ccc(C2c3[nH]c4ccccc4c3CCN2C(=O)CCc2ccccc2)cc1 (centres undefined)	nt	3.6%	2.3%	nt
CCC(=O)N1CCc2cc(CNC(=O)c3ccccc3C)ccc21	nt	2.4%	31.7%	nt
CC(=O)SC1CC(=O)N(c2c(C)cccc2C)C1=O (centres undefined)	-4.7	14.1µM*	-15.3%	-3.4
COc1ccc(-c2cc(C(=O)N3CCN(c4ccccn4)CC3)c3ccccc3n2)cc1	43.4*	7.3%	17.7%	74.7*
Cc1ccc(C)c(Cn2c(SCC(=O)N(C)Cc3ccccc3)nc3ccccc32)c1	nt	6.2%	-16.4%	nt
O=C(CCl)Nc1cn(-c2ccccc2)nc1-c1ccccc1	38.9*	17.8µM*	20µM*	37.4
COc1ccc(OC)c2sc(NC(=O)c3ccc(S(=O)(=O)N4CCCC4)cc3)nc12	nt	-2.5%	?	nt
CSCC(=O)N1CCCC(CNC(=O)c2ccc(-c3ccccc3)cc2)C1 (centres undefined)	11.9*	-12.3%	-4.0%	22.0
O=C(O)c1ccc(Oc2ccc(C(F)(F)F)cn2)cc1	15.1*	5.3%	17.4%	15.6
Cc1ccc(-c2cn3c4c(=O)n(C)c(=O)n(C)c4nc3n2-c2cccc(Cl)c2)cc1	nt	1.9%	-7.4%	nt
O=C(O)c1cccc(Cn2c(Cl)c(/C=N/NC(=O)c3ccc(O)cc3)sc2=O)c1	-1.8	31.6µM*	-2.3%	18.5
COc1cccc(C(=O)O/N=C(\N)c2ccncc2)c1	47.0*	-19.1%	0.0%	71.5*
CCCCCCOC(=O)c1ccccc1N	38.9*	10.1%	58.7%	76.3
SMILES	CHX counter	Sm TGR block	FMDV antiviral	Shiga toxin inh
Cc1ccc(S(=O)(=O)n2ccc(OC(=O)c3cccs3)n2)cc1	-0.4	6.31µM*	-9.8%	-19.0
Cc1c(C(=O)NCc2ccccc2)oc2ccc(S(=O)(=O)N3CCC4(CC3)OCCO4)cc12	4.4	0.6%	?	-9.3
Cc1cnc(C(=O)Nc2nnc(C(C)C)s2)cn1	41.4*	-0.3%	35.5%	70.6*
O=C(NNC(=S)Nc1ccc(Cl)cc1Cl)c1ccncc1	14.3*	5.1%	30.5%	31.4
CSc1ccc(Nc2nn(-c3ccc(OC(F)(F)F)cc3)nc2C(C)=O)cc1	nt	2.6%	3.0%	nt
N/C(=N\OC(=O)Cc1cccs1)c1ccc(Cl)cc1	31.4*	6.2%	69.6%	41.4*
COc1cccc2sc(N(CCN(C)C)C(=O)c3ccc4c(c3)CCCC4)nc12	-0.9	-9.1%	0.0%	27.9
CCOC(=O)c1c(C)[nH]c(C(=O)OCC(=O)Nc2cc(C)ccc2OC)c1C	-3.8	-10.1%	-5.5%	-15.4
O=C(Nc1ccc(C(=O)N2CCCCC2)cc1)c1ccc(Br)cc1	8.7	1.9%	-7.4%	39.0
Cc1ccc(Sc2ccccc2CN(C)C)c(N)c1	25.4*	nt	nt	30.7
